Experiment [1] is described as follows: qHTS assay to identify small molecule antagonists of the retinoic acid receptor (RAR) signaling pathway (AID 1159552; note: nearly all actives have a fitted effect of over 50% in size). A digest of the protocol:
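Test chemicals and DMSO controls were pin-transferred onto C3RL4 cells a day after seeding; retinol (1 uM final) followed at once. Luminescent reporter output was quantified after 6 hr of co-incubation and 30 min with detection reagent.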

The target in experiment [2] is Retinoic acid receptor RXR-alpha (Homo sapiens) (UniProt P19793). Briefly: qHTS assay to identify small molecule agonists of the RXR signaling pathway (AID 1159527; calls by dose curve; note: nearly all actives have a fitted effect of over 35% in size). The gist of the method: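 Using 9-cis retinoic acid as the reference agonist, chemicals were tested in HEK 293T cells […] for 16 hr; substrate loading lasted 2 hr at room temperature.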
Retinoic acid receptor RXR-alpha (Homo sapiens), sequence (P19793 whole entry, looked up): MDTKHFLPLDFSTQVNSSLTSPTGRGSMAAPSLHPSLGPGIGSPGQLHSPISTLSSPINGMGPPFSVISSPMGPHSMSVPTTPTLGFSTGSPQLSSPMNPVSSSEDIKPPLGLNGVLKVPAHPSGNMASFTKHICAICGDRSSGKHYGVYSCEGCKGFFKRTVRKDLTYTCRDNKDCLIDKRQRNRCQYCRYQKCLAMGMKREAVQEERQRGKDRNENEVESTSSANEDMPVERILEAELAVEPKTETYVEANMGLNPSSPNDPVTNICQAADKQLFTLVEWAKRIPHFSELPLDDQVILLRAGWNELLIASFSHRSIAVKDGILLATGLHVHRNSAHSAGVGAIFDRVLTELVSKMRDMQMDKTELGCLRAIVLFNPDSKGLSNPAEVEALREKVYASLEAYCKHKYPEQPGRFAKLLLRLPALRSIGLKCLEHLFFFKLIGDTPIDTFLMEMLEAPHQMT

The nature of experiment [3]: qHTS assay to identify small molecule agonists of the RXR signaling pathway - cell viability counter screen (AID 1159529). Note: series mostly up to about 77 µM; nearly all actives have a fitted effect of over 50% in size. The gist of the method:
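Compounds dissolved in DMSO were pinned onto HEK 293T cells carrying a beta-lactamase reporter under RXR-alpha control and incubated 16 hr. Cytotoxicity was then quantified by CellTiter-Glo luminescence.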

A short description of experiment [4]: qHTS assay to identify small molecule antagonists of the retinoid acid receptor (RAR) signaling pathway - cell viability counter screen (AID 1159551). Note: nearly all actives have a fitted effect of over 35% in size. The gist of the method:
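C3RL4 RARE-luciferase line; cpds + retinol 1 uM final, 6 h, 37 C/5% CO2; CellTiter-Glo ATP luminescence, 30 min RT.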

Experiment [5] in a line: qHTS assay to identify small molecule agonists of the retinoic acid receptor (RAR) signaling pathway (AID 1159553). Note: potency is the fitted concentration of half-maximal effect. The gist of the method:
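RARE-luc C3RL4 cells; overnight attachment 37 C/5% CO2; compound (DMSO) 6 hr; luciferase reagent, 30 min RT; luminescence read-out.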

Records with an inconclusive call do not appear. Values without a mark were called inactive. Active and inactive are the calls of the source. Unless noted, calls come from the whole dose curve; as a rule, active = well fitted curve in the direction sought with a large enough effect in the repeat runs; inconclusive = weak or mixed curves; inactive = no such curve, though single readings can be large; an effect the other way counts as inactive or inconclusive.
% is set by controls: 0 for no effect and ±100 for the full control effect.

Regarding `CCCC1C(CC)=CC(CC)=CN1c1ccccc1` (stereo not given), the Potency entry in experiment [1] was “inactive”.
Take `CC(CCc1ccc2c(c1)OCO2)NN` (stereo not given): in experiment [1], the Potency entry was “inactive”.
With `c1cnc2c(n1)CCCC2`, the Potency entry in experiment [2], in experiment [3], in experiment [4], in experiment [1] and in experiment [5] was “inactive” each time.
Take `CCCOC(=O)c1ccc(N)cc1`: the Potency entry in experiment [2], in experiment [3], in experiment [4] and in experiment [1] was “inactive” throughout. For the same compound, in experiment [5], the Potency is 23.7 µM (active).
With `CCCCC(CC)CNCC(CC)CCCC` (stereo not given), the Potency result in experiment [2], in experiment [3], in experiment [4], in experiment [1] and in experiment [5] was “inactive” in each case.
For `[O]=[Bi]`, the activation in experiment [2] is -1.06% [at 6.98 µM]. Besides, the activity change, negative = cytotoxicity in experiment [3] is 0.795% [at 6.97 µM]; in experiment [4], -0.124% [at 8.39 µM]. In addition, the activity, negative = inhibition in experiment [1] was 92.1% [at 8.39 µM].
Take `CC1=CC(=O)CC(C)(C)C1(O)/C=C/C(C)=C\C(=O)O` (stereo not given): the Potency result in experiment [2], in experiment [3], in experiment [4], in experiment [1] and in experiment [5] was “inactive” in each case.
On to `CC(C)CCCC(=O)O`, for which the Potency entry in experiment [2], in experiment [3], in experiment [4], in experiment [1] and in experiment [5] was “inactive” each time.
On to `O=C(/C=C/c1ccccc1)OCCCc1ccccc1`, for which the Potency result in experiment [2], in experiment [3], in experiment [4] and in experiment [1] was “inactive” in each case. For the same compound, the Potency in experiment [5] is 61.1 µM (active).
Regarding `CC(C)C(=O)O`, the Potency entry in experiment [2], in experiment [3], in experiment [4] and in experiment [1] was “inactive” each time.
Regarding `CC(C)CCCCCCOC(=O)CCCCC(=O)OCCCCCCC(C)C`, the Potency result in experiment [2], in experiment [3], in experiment [4], in experiment [1] and in experiment [5] was “inactive” throughout.
As to `Cc1nc2ccccc2s1`, the Potency result in experiment [2], in experiment [3], in experiment [4], in experiment [1] and in experiment [5] was “inactive” each time.
For the compound `C=CC(=C)CCCC(C)(C)OC(C)=O`, the Potency result in experiment [2], in experiment [3], in experiment [4], in experiment [1] and in experiment [5] was “inactive” each time.
With `COC(=O)c1cc(S(N)(=O)=O)ccc1OC`, the Potency entry in experiment [2], in experiment [3], in experiment [4], in experiment [1] and in experiment [5] was “inactive” in each case.

For the origin of these results see PubChem BioAssay (Tox21).
